Source: PubChem BioAssay AID1159580 (chemical genetic matrix, 2015)
About 2,000 (36%) of roughly 5,500 compounds were called active. Inconclusive results (about 18%) are left out. Rule as the data show it: active = normalized growth mostly below about 0.91 (no sharp cut-off); inconclusive = no clear call, values can overlap the other calls; inactive = mostly above about 0.92. This is one part of the list.

Test: chemical genetic growth profiling, strain panel (AID 1159580);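 also: tested at 20 µM; growth read once vehicle control cultures reached saturation at 30 °C; 1 = growth at the plate median or of vehicle wells; lower values mean less growth of the strain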
Details: growth OD

Measured: normalized growth

CC1CC2C3CC(F)C4=CC(=O)C=CC4(C)C3(F)C(O)CC2(C)C1(O)C(=O)CO (centres undefined)
inactive: S. cerevisiae deletion strains, locus YJR043C, strain POL32, active compounds read low 1.08 | S. cerevisiae deletion strains, locus YJR075W, strain HOC1, active compounds read low 1.02 | S. cerevisiae deletion strains, locus YKL009W, strain mrt4, active compounds read low 1.01 | S. cerevisiae deletion strains, locus YKL068W, active compounds read low 1.01 | S. cerevisiae deletion strains, locus YKL085W, strain MDH1 (second series), active compounds read low 1.01 | S. cerevisiae deletion strains, locus YKL085W, strain MDH1, active compounds read low 1.01 | S. cerevisiae deletion strains, locus YKL160W, strain elf1, active compounds read low 0.984 | S. cerevisiae deletion strains, locus YKL190W, strain CNB1, active compounds read low 1.02 | S. cerevisiae deletion strains, locus YKR001C, strain vps1, active compounds read low 1.03 | S. cerevisiae deletion strains, locus YKR026C, strain gcn3, active compounds read low 0.998 | S. cerevisiae deletion strains, locus YKR091W, strain srl3, active compounds read low 1 | S. cerevisiae deletion strains, locus YLL001W, strain dnm1, active compounds read low 0.984 | S. cerevisiae deletion strains, locus YLL026W, active compounds read low 0.997 | S. cerevisiae deletion strains, locus YLL041C, strain sdh2, active compounds read low 0.999 | S. cerevisiae deletion strains, locus YLR027C, strain aat2, active compounds read low 0.997 | S. cerevisiae deletion strains, locus YLR039C, strain RIC1, active compounds read low 1.08 | S. cerevisiae deletion strains, locus YLR058C, strain SHM2, active compounds read low 1.02 | S. cerevisiae deletion strains, locus YLR102C, strain apc9, active compounds read low 1.02 | S. cerevisiae deletion strains, locus YLR221C, strain rsa3, active compounds read low 0.985 | S. cerevisiae deletion strains, locus YLR258W, strain gsy2, active compounds read low 0.995 | S. cerevisiae deletion strains, locus YLR262C, strain YPT6 (second series), active compounds read low 0.984 | S. cerevisiae deletion strains, locus YLR262C, strain YPT6, active compounds read low 1.08 | S. cerevisiae deletion strains, locus YLR268W, strain sec22, active compounds read low 1.02 | S. cerevisiae deletion strains, locus YLR320W, strain mms22, active compounds read low 0.993 | S. cerevisiae deletion strains, locus YLR330W, strain CHS5, active compounds read low 1.02 | S. cerevisiae deletion strains, locus YLR342W, strain FKS1 (second series), active compounds read low 1.1 | S. cerevisiae deletion strains, locus YLR342W, strain FKS1, active compounds read low 0.991 | S. cerevisiae deletion strains, locus YLR357W, strain rsc2, active compounds read low 1.01 | S. cerevisiae deletion strains, locus YLR370C, strain arc18, active compounds read low 1 | S. cerevisiae deletion strains, locus YLR371W, strain rom2, active compounds read low 1.01 | S. cerevisiae deletion strains, locus YLR384C, strain iki3, active compounds read low 0.986 | S. cerevisiae deletion strains, locus YLR418C, strain cdc73, active compounds read low 1 | S. cerevisiae deletion strains, locus YML016C, strain PPZ1, active compounds read low 1.02 | S. cerevisiae deletion strains, locus YML032C, strain rad52, active compounds read low 1.05 | S. cerevisiae deletion strains, locus YML120C, strain ndi1, active compounds read low 1 | S. cerevisiae deletion strains, locus YML124C, strain tub3, active compounds read low 1.02 | S. cerevisiae deletion strains, locus YMR058W, strain fet3, active compounds read low 1.01 | S. cerevisiae deletion strains, locus YMR078C, strain ctf18, active compounds read low 1.02 | S. cerevisiae deletion strains, locus YMR125W, strain sto1, active compounds read low 0.986 | S. cerevisiae deletion strains, locus YMR129W, active compounds read low 1 | S. cerevisiae deletion strains, locus YMR205C, strain PFK2, active compounds read low 0.984 | S. cerevisiae deletion strains, locus YMR223W, strain ubp8, active compounds read low 1.04 | S. cerevisiae deletion strains, locus YMR231W, strain pep5, active compounds read low 0.995 | S. cerevisiae deletion strains, locus YMR263W, strain SAP30, active compounds read low 1.04 | S. cerevisiae deletion strains, locus YMR307W, strain GAS1, active compounds read low 1.09 | S. cerevisiae deletion strains, locus YNL067W, strain RPL9B, active compounds read low 1.03 | S. cerevisiae deletion strains, locus YNL071W, strain lat1, active compounds read low 0.999 | S. cerevisiae deletion strains, locus YNL128W, strain TEP1, active compounds read low 1.01 | S. cerevisiae deletion strains, locus YNL153C, strain GIM3, active compounds read low 1.03 | S. cerevisiae deletion strains, locus YNL209W, strain ssb2, active compounds read low 0.996 | S. cerevisiae deletion strains, locus YNL233W, strain BNI4, active compounds read low 1.02 | S. cerevisiae deletion strains, locus YNL248C, strain rpa49, active compounds read low 1.01 | S. cerevisiae deletion strains, locus YNL250W, strain rad50, active compounds read low 1.04 | S. cerevisiae deletion strains, locus YNL271C, strain bni1, active compounds read low 1.03 | S. cerevisiae deletion strains, locus YNL298W, strain CLA4, active compounds read low 1.03 | S. cerevisiae deletion strains, locus YNL307C, strain MCK1, active compounds read low 1.05 | S. cerevisiae deletion strains, locus YNL322C, strain KRE1 (second series), active compounds read low 0.974 | S. cerevisiae deletion strains, locus YNL322C, strain KRE1, active compounds read low 1.02 | S. cerevisiae deletion strains, locus YNR049C, strain mso1, active compounds read low 0.992 | S. cerevisiae deletion strains, locus YNR052C, strain pop2, active compounds read low 1.03 | S. cerevisiae deletion strains, locus YOL006C, strain TOP1, active compounds read low 1.06 | S. cerevisiae deletion strains, locus YOL012C, strain htz1 0.779 | S. cerevisiae deletion strains, locus YOL147C, strain pex11, active compounds read low 1.02 | S. cerevisiae deletion strains, locus YOR001W, strain rrp6, active compounds read low 1.03 | S. cerevisiae deletion strains, locus YOR061W, strain CKA2, active compounds read low 1.02 | S. cerevisiae deletion strains, locus YOR069W, strain VPS5, active compounds read low 1.01 | S. cerevisiae deletion strains, locus YOR070C, strain gyp1, active compounds read low 1 | S. cerevisiae deletion strains, locus YOR080W, strain dia2, active compounds read low 0.995 | S. cerevisiae deletion strains, locus YOR083W, strain WHI5, active compounds read low 0.965 | S. cerevisiae deletion strains, locus YOR106W, strain vam3, active compounds read low 0.97 | S. cerevisiae deletion strains, locus YOR136W, strain idh2, active compounds read low 1.03 | S. cerevisiae deletion strains, locus YOR144C, strain elg1, active compounds read low 1.02 | S. cerevisiae deletion strains, locus YOR184W, strain ser1, active compounds read low 1.08 | S. cerevisiae deletion strains, locus YOR265W, strain rbl2, active compounds read low 1.01 | S. cerevisiae deletion strains, locus YOR270C, strain vph1, active compounds read low 0.928 | S. cerevisiae deletion strains, locus YOR290C, strain snf2, active compounds read low 0.988 | S. cerevisiae deletion strains, locus YOR316C, strain cot1, active compounds read low 1.03 | S. cerevisiae deletion strains, locus YPL051W, strain arl3, active compounds read low 0.989 | S. cerevisiae deletion strains, locus YPL055C, strain LGE1, active compounds read low 1.09 | S. cerevisiae deletion strains, locus YPL078C, strain atp4, active compounds read low 1.03 | S. cerevisiae deletion strains, locus YPL106C, strain sse1, active compounds read low 0.957 | S. cerevisiae deletion strains, locus YPL240C, strain hsp82, active compounds read low 1 | S. cerevisiae deletion strains, locus YPL241C, strain CIN2, active compounds read low 1.02 | S. cerevisiae deletion strains, locus YPR119W, strain clb2, active compounds read low 1.01 | S. cerevisiae deletion strains, locus YPR141C, strain kar3, active compounds read low 1.02 | S. cerevisiae deletion strains, locus YPR163C, strain tif3, active compounds read low 1.04 | S. cerevisiae deletion strains, locus YPR167C, strain met16, active compounds read low 1.01 | S. cerevisiae deletion strains, strain wtn01, active compounds read low 1.02 | S. cerevisiae strains, strain wild type, active compounds read low 1.03
